Data as given in PubChem BioAssay AID651548 (Broad Institute, 2012).
Where “and” joins values, the source holds several entries; their conditions need not be identical. Equal entries are not always repeated. Screen size: about 57,000 compounds; about 200 (0.35%) were called active. What follows is part of a selection rich in actives, with near analogues and random picks from the rest. Unmarked numbers belong to inactive results.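 The calls were made as follows: active = mean inhibition of replicates at least 50% and every single replicate also reaching 50%; inconclusive = mean inhibition at least 50% but some replicate falls below 50%; inactive = mean inhibition under 50%.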

The compounds below were run against Histone-lysine N-methyltransferase EZH2 (Homo sapiens) (UniProt Q15910) (assay: EZH2/PRC2 methyltransferase inhibitors, primary screen, biochemical, DELFIA time-resolved fluorescence, single point (AID 651548;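 also: dimethyl H3K27 on biotinylated H3 21-44 peptide detected by antibody; plate controls were median neutral control wells for no effect and median positive control wells for full effect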)). Details: PRC2 H3K27 methylation, DELFIA TRF, 1 h; at 12.5 µM; stronger effect = higher value.
Chain of Histone-lysine N-methyltransferase EZH2 (Homo sapiens) (Q15910 whole entry, looked up): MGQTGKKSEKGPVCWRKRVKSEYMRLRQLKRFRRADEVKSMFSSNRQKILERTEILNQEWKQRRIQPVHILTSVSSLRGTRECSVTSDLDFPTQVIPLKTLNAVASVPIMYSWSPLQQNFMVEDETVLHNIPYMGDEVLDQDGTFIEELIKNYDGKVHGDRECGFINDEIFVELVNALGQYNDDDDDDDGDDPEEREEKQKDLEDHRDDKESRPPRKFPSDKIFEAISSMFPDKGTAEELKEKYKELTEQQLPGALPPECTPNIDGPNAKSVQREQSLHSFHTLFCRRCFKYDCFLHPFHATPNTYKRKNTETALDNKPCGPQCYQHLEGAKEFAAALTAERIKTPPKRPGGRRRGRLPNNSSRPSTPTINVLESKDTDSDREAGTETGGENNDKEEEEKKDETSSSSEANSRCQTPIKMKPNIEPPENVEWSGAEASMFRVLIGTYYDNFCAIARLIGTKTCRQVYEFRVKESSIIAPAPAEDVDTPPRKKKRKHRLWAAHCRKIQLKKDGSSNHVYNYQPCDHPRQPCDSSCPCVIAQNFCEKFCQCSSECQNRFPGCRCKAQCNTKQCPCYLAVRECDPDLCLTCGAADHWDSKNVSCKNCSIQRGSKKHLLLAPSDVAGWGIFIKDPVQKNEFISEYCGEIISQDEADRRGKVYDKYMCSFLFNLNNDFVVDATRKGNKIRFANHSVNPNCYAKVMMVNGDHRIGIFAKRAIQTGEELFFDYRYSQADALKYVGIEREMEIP

**Q.** For O=C(N[C@H]1CC[C@@H](CCNC(=O)C2CCC2)O[C@@H]1CO)c1ccncc1, which inhibition is on record?
**A.** -3.82%

**Q.** How did the inhibition turn out when CCCNC(=O)Nc1ccc2c(c1)C(=O)N(C)C[C@H](OC)[C@H](C)CN(Cc1ccncc1)[C@H](C)CO2 was run?
**A.** -16.3%

**Q.** With OC[C@@]1(O)CO[C@H](OC[C@H]2O[C@@H](OC(CCCCc3ccc(O)cc3)CCc3ccc(O)cc3)[C@H](O[C@H]3OC[C@](O)(CO)[C@H]3O)[C@@H](O)[C@@H]2O)[C@@H]1O (some centres undefined) as the compound, how does the inhibition read?
**A.** 99% (active)

**Q.** How did the inhibition turn out when C[C@@H]1CN([C@H](C)CO)S(=O)(=O)c2ccc(-c3ccccc3)cc2O[C@@H]1CN(C)C(=O)C1CC1 was run?
**A.** 7.84%

**Q.** O=C(C[C@@H]1C[C@@H]2c3cc(NC(=O)Nc4ccccc4F)ccc3O[C@@H]2[C@@H](CO)O1)NCCc1ccccc1 was tested. Which inhibition did it give?
**A.** -11.7%

**Q.** C[C@@H](NC(=O)C[C@H]1C[C@@H]2c3cc(NC(=O)c4ccc5c(c4)OCO5)ccc3O[C@@H]2[C@@H](CO)O1)c1ccccc1 was tested. Which inhibition did it give?
**A.** -6.67%

**Q.** For CCC(=O)N1C[C@@H](C)[C@H](OC)CN(C)C(=O)c2ccc(NC(=O)c3cc(C)on3)cc2OC[C@H]1C, which inhibition is on record?
**A.** 7.38%

**Q.** For O=C(Nc1ccccc1F)N[C@H]1C=C[C@H](CC(=O)N2CCCCC2)O[C@H]1CO, which inhibition is on record?
**A.** 11.6%

**Q.** How did the inhibition turn out when C[C@@H]1CN([C@@H](C)CO)C(=O)c2c(c3ccccc3n2C)-c2ccccc2CO[C@H]1CN(C)C(=O)N[C@H](C)c1ccccc1 was run?
**A.** -0.352%

**Q.** For CCCCCc1ccc(/C=C/C(=O)Nc2ccccc2C(=O)O)cc1, which inhibition is on record?
**A.** 61.8% (active)

**Q.** How did the inhibition turn out when CO[C@@H]1CN(C)C(=O)c2cc(NC(=O)Nc3ccc4c(c3)OCO4)ccc2OC[C@@H](C)NC[C@@H]1C was run?
**A.** 3.91%

**Q.** Which inhibition does the source give for O=C(C[C@@H]1C=C[C@@H](NC(=O)C2CC2)[C@H](CO)O1)NCCCN1CCOCC1 here?
**A.** -1.42%

**Q.** For CO[C@@H]1CN(C)C(=O)c2cc(NC(=O)NC3CCCCC3)ccc2OC[C@@H](C)N(C(C)=O)C[C@H]1C, which inhibition is on record?
**A.** 0.307%

**Q.** COc1cccc(-c2cnc3c(c2)C(=O)N([C@H](C)CO)C[C@@H](C)[C@H](CN(C)Cc2ccc(F)cc2)O3)c1 was tested. Which inhibition did it give?
**A.** 10%

**Q.** How did the inhibition turn out when C/C=C/c1ccc2c(c1)O[C@@H](CN(C)C(=O)NC1CCCC1)[C@@H](C)CN([C@H](C)CO)S2(=O)=O was run?
**A.** 10.7%

**Q.** For CN1CCN(C(=O)c2cc3c(c(-c4cccc(-c5ccc(C(=O)N(C)C)cc5)c4)n2)[C@@H](CCO)N([S@](=O)C(C)(C)C)C3)CC1, which inhibition is on record?
**A.** -12.8%

**Q.** How did the inhibition turn out when O=C(C[C@@H]1CC[C@H](NC(=O)Nc2ccc(F)cc2)[C@H](CO)O1)NCc1ccccn1 was run?
**A.** -0.96%

**Q.** With CCC(=O)N1C[C@@H](C)[C@@H](OC)CN(C)C(=O)c2ccc(NC(=O)c3ccccc3)cc2OC[C@H]1C as the compound, how does the inhibition read?
**A.** 2.93%

**Q.** Which inhibition does the source give for O=C(C[C@H]1C=C[C@H](NC(=O)c2cccc(F)c2)[C@@H](CO)O1)NCc1ccc(Oc2ccccc2)cc1 here?
**A.** -0.132%

**Q.** Which inhibition does the source give for COC(=O)[C@H](Cc1ccc(N=[N+]=[N-])cc1)N1CC2=C[C@@H](C3CC3)n3c(=O)n(C)c(=O)n3[C@H]2[C@@H]1[C@@H](O)Cc1ccccc1 here?
**A.** 1.09%

**Q.** With O=S(=O)(N[C@@H]1CC[C@@H](CCn2cc(-c3ccccn3)nn2)O[C@@H]1CO)c1cccc(Cl)c1 as the compound, how does the inhibition read?
**A.** 1.97%

**Q.** Which inhibition does the source give for CO[C@@H]1CN(C)C(=O)c2ccc(NC(=O)c3ccccn3)cc2OC[C@@H](C)N(C(=O)C2CCCCC2)C[C@H]1C here?
**A.** -0.858%

**Q.** For CCC(=O)Nc1ccc2c(c1)C(=O)N(C)C[C@H](OC)[C@@H](C)CN(C(=O)c1cnccn1)[C@@H](C)CO2, which inhibition is on record?
**A.** 11.1%

**Q.** With O=C(C[C@H]1C=C[C@H](NC(=O)Nc2ccc(C(F)(F)F)cc2)[C@@H](CO)O1)NCCN1CCCC1 as the compound, how does the inhibition read?
**A.** 11.8%

**Q.** For C[C@H]1CN([C@@H](C)CO)S(=O)(=O)c2ccc(C#CC3CCCC3)cc2O[C@@H]1CN(C)C(=O)c1cccc(F)c1, which inhibition is on record?
**A.** 14.8%

**Q.** Which inhibition does the source give for C[C@@H]1CN([C@@H](C)CO)S(=O)(=O)c2ccc(C#CCC3CCCC3)cc2O[C@@H]1CN(C)C here?
**A.** -6.13%

**Q.** COCC(=O)N(C)C[C@@H]1Oc2ncc(C#C[C@H](C)O)cc2C(=O)N([C@@H](C)CO)C[C@@H]1C was tested. Which inhibition did it give?
**A.** -0.468%

**Q.** How did the inhibition turn out when COc1ccccc1C(=O)Nc1ccc2c(c1)C(=O)N(C)C[C@@H](OC)[C@@H](C)CN(C)[C@H](C)CO2 was run?
**A.** 1.85%

**Q.** For COCC#Cc1cnc2c(c1)C(=O)N([C@H](C)CO)C[C@H](C)[C@H](CN(C)C(=O)Nc1cc(F)ccc1F)O2, which inhibition is on record?
**A.** 0.676%

**Q.** For CO[C@H]1CN(C)C(=O)c2cc(NC(=O)Nc3ccccc3F)ccc2OC[C@@H](C)N(CCC(F)(F)F)C[C@@H]1C, which inhibition is on record?
**A.** -15.8%

**Q.** CCC(=O)Nc1ccc2c(c1)OC[C@H](C)N(CC1CCCCC1)C[C@@H](C)[C@H](OC)CN(C)C2=O was tested. Which inhibition did it give?
**A.** -10.4%

**Q.** How did the inhibition turn out when O=C(Nc1ccccc1)N[C@H]1CC[C@H](CCNC(=O)c2ccccc2F)O[C@H]1CO was run?
**A.** -1.66%

**Q.** O=C(C[C@H]1CC[C@H](NC(=O)Nc2ccccc2F)[C@@H](CO)O1)NCc1ccccc1 was tested. Which inhibition did it give?
**A.** 4.86%

**Q.** With C[C@@H]1CN([C@@H](C)CO)C(=O)c2cc(-c3cccnc3)cnc2O[C@H]1CN(C)Cc1ccc(-c2ccccc2)cc1 as the compound, how does the inhibition read?
**A.** 7.86%

**Q.** CN(C)CCCSc1ccccc1NC(=O)/C=C/c1ccccc1 was tested. Which inhibition did it give?
**A.** 7.12% and -8.56%

**Q.** O=C(C[C@H]1C[C@@H]2c3cc(NS(=O)(=O)c4ccc(F)cc4)ccc3O[C@@H]2[C@H](CO)O1)NCc1cccc(F)c1 was tested. Which inhibition did it give?
**A.** -5.18%

**Q.** Which inhibition does the source give for CN(C)CC(=O)Nc1ccc2c(c1)[C@H]1C[C@@H](CC(=O)NCc3ccccn3)O[C@@H](CO)[C@H]1O2 here?
**A.** -17%

**Q.** For O=C(N[C@@H]1CC[C@@H](CCNS(=O)(=O)Cc2ccccc2)O[C@@H]1CO)c1ccccc1F, which inhibition is on record?
**A.** -4.43%

**Q.** For CO[C@@H]1CN(C)C(=O)c2cc(NC(=O)C3CCOCC3)ccc2OC[C@@H](C)NC[C@@H]1C, which inhibition is on record?
**A.** 5.55%

**Q.** For CN(C)CC(=O)N[C@@H]1CC[C@@H](CCn2cc(C3CC3)nn2)O[C@H]1CO, which inhibition is on record?
**A.** -8.32%

**Q.** How did the inhibition turn out when CO[C@H]1CN(C)C(=O)c2ccc(NS(=O)(=O)c3cn(C)cn3)cc2OC[C@@H](C)N(C)C[C@@H]1C was run?
**A.** -2.12%

**Q.** With O=C(C[C@@H]1CC[C@@H](NC(=O)c2ccc3c(c2)OCO3)[C@H](CO)O1)NCc1ccc(F)cc1 as the compound, how does the inhibition read?
**A.** -0.86%

**Q.** C[C@@H]1CN([C@@H](C)CO)C(=O)Cc2cc(NC(=O)C3CCCCC3)ccc2O[C@H]1CN(C)C(=O)Nc1ccccc1 was tested. Which inhibition did it give?
**A.** 1.25%

**Q.** O=C(C[C@H]1C=C[C@@H](NC(=O)c2ccc(F)cc2)[C@@H](CO)O1)NCCc1ccncc1 was tested. Which inhibition did it give?
**A.** -4.57%

**Q.** O=C(CCCCCCC(=O)Nc1ccccc1O)N/N=C/c1ccc(Oc2ccccc2)cc1 was tested. Which inhibition did it give?
**A.** 60.3% (active)

**Q.** C[C@@H]1CN([C@H](C)CO)C(=O)c2cccc(NC(=O)CCCCCC(=O)Nc3ccccc3N)c2O[C@H]1CN(C)Cc1ccc(Oc2ccccc2)cc1 was tested. Which inhibition did it give?
**A.** -2.58%

**Q.** With O=C(Nc1ccccc1)N[C@@H]1CC[C@H](CCn2cc(C3(O)CCCC3)nn2)O[C@@H]1CO as the compound, how does the inhibition read?
**A.** -9.38%

**Q.** C[C@@H]1CN([C@@H](C)CO)S(=O)(=O)c2ccc(-c3ccc(F)cc3)cc2O[C@H]1CN(C)C(=O)c1ccccc1F was tested. Which inhibition did it give?
**A.** -11%

**Q.** Which inhibition does the source give for COCC(=O)Nc1ccc2c(c1)[C@@H]1C[C@H](CC(=O)NCc3cc(F)ccc3F)O[C@@H](CO)[C@@H]1O2 here?
**A.** -6.69%

**Q.** O=C(C[C@@H]1C=C[C@H](NC(=O)C2CCOCC2)[C@H](CO)O1)NCc1ccncc1 was tested. Which inhibition did it give?
**A.** 7.09%

**Q.** For CO[C@@H]1CN(C)C(=O)c2cc(NC(=O)C3CC3)ccc2OC[C@H](C)N(C(=O)c2ccccc2F)C[C@H]1C, which inhibition is on record?
**A.** 3.97%

**Q.** How did the inhibition turn out when CCC(=O)Nc1ccc2c(c1)OC[C@@H](C)N(Cc1cncnc1)C[C@H](C)[C@@H](OC)CN(C)C2=O was run?
**A.** -1.64%

**Q.** For O=C(C[C@@H]1CC[C@@H](NC(=O)C2CC2)[C@H](CO)O1)NCc1ccncc1, which inhibition is on record?
**A.** 9.6%

**Q.** How did the inhibition turn out when COc1cccc(C(=O)Nc2ccc3c(c2)OC[C@H](C)N(C(C)=O)C[C@@H](C)[C@@H](OC)CN(C)C3=O)c1 was run?
**A.** 6.08%

**Q.** For O=C(Nc1ccccc1)Nc1ccc2c(c1)[C@@H]1C[C@@H](CC(=O)N3CCCCC3)O[C@H](CO)[C@@H]1O2, which inhibition is on record?
**A.** -1.6%

**Q.** CO[C@@H]1CN(C)C(=O)c2cc(NC(=O)c3cnccn3)ccc2OC[C@@H](C)N(CC2CC2)C[C@H]1C was tested. Which inhibition did it give?
**A.** -3.51%

**Q.** Which inhibition does the source give for COCC(=O)N(C)C[C@@H]1Oc2cc(C#CCC(C)C)ccc2S(=O)(=O)N([C@@H](C)CO)C[C@@H]1C here?
**A.** 7.89%

**Q.** How did the inhibition turn out when CO[C@H]1CN(C)C(=O)c2ccc(NC(=O)C3CCCC3)cc2OC[C@@H](C)NC[C@@H]1C was run?
**A.** 7.43%

**Q.** Cc1ccccc1S(=O)(=O)NCC[C@@H]1CC[C@H](NC(=O)C2CC2)[C@@H](CO)O1 was tested. Which inhibition did it give?
**A.** -14.1%

**Q.** CC(C)C#Cc1ccc2c(c1)O[C@H](CN(C)CC1CCOCC1)[C@@H](C)CN([C@H](C)CO)S2(=O)=O was tested. Which inhibition did it give?
**A.** 0.383%

**Q.** How did the inhibition turn out when CO[C@@H]1CN(C)C(=O)c2ccc(NC(=O)Nc3c(C)noc3C)cc2OC[C@@H](C)N(C(=O)Nc2cccc(Cl)c2)C[C@H]1C was run?
**A.** -3.56%

**Q.** With COc1cccc(NC(=O)N[C@H]2C=C[C@@H](CC(=O)Nc3ccc(-c4ccccc4)cc3)O[C@@H]2CO)c1 as the compound, how does the inhibition read?
**A.** -1.25%

**Q.** Which inhibition does the source give for Cc1ccccc1S(=O)(=O)NCC[C@@H]1CC[C@@H](NS(=O)(=O)c2ccccc2C)[C@@H](CO)O1 here?
**A.** 6.69%

**Q.** Which inhibition does the source give for CO[C@@H]1CN(C)C(=O)c2cc(NC(=O)c3ccc(F)cc3)ccc2OC[C@H](C)NC[C@@H]1C here?
**A.** 8.13%
